Data taken from the supplement of paper PMC9446081.
± gives the standard deviation of the averaged measurements.

Columns and labels:
Experiment in all cases: relative enzymatic activity vs untreated control (fraction); higher = less inhibition
Details in all cases: 100 µM; incubation time: 2 h at 37 C
DNA gyrase = system: DNA gyrase
Description: (§1)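 In vitro enzymatic inhibition assays (ProFoldin kits) for 12 purified essential E. coli enzymes or complexes, each treated with 218 active antibacterial compounds at 100 µM for 2 h at 37°C. Read-outs were fluorescence or absorbance (phosphate detection, dye binding), converted to activity via standard curves and expressed relative to untreated DMSO controls.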

DNA helicase = DNA helicase (UniProt P0ACB1)
Chain of DNA helicase (P0ACB1 whole entry): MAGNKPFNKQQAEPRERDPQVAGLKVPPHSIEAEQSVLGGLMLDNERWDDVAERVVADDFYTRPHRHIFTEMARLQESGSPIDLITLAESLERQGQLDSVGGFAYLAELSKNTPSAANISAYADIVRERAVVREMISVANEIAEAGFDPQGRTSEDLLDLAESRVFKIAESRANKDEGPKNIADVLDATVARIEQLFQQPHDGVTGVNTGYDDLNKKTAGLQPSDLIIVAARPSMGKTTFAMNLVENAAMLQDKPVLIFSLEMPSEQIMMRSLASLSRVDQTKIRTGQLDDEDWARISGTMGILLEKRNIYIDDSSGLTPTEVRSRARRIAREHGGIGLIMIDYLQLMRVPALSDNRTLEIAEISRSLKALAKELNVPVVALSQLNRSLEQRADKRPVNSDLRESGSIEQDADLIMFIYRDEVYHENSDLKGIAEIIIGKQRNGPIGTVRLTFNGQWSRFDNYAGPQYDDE
Description: as §1

DNA ligase = DNA ligase (UniProt B1XA82)
Chain of DNA ligase (B1XA82 whole entry): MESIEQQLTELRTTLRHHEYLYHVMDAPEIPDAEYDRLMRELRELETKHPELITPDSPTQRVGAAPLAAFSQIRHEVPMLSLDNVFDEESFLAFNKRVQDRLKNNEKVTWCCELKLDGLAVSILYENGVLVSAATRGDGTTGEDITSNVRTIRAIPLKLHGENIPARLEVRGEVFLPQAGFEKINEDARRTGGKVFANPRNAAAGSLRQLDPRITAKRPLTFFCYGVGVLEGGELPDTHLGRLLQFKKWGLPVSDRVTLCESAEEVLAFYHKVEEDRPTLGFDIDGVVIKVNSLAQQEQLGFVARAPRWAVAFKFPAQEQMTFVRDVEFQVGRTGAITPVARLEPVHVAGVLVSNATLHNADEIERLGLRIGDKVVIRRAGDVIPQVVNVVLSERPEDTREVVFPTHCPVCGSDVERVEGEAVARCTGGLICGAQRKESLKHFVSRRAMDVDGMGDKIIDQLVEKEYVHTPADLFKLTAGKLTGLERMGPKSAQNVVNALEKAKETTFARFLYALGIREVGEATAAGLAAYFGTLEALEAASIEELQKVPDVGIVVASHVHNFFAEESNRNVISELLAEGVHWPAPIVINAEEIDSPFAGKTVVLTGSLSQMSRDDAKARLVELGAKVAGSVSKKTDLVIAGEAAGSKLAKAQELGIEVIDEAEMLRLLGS
Description: as §1

DNA polymerase = DNA polymerase (UniProt P10443)
Chain of DNA polymerase (P10443 whole entry): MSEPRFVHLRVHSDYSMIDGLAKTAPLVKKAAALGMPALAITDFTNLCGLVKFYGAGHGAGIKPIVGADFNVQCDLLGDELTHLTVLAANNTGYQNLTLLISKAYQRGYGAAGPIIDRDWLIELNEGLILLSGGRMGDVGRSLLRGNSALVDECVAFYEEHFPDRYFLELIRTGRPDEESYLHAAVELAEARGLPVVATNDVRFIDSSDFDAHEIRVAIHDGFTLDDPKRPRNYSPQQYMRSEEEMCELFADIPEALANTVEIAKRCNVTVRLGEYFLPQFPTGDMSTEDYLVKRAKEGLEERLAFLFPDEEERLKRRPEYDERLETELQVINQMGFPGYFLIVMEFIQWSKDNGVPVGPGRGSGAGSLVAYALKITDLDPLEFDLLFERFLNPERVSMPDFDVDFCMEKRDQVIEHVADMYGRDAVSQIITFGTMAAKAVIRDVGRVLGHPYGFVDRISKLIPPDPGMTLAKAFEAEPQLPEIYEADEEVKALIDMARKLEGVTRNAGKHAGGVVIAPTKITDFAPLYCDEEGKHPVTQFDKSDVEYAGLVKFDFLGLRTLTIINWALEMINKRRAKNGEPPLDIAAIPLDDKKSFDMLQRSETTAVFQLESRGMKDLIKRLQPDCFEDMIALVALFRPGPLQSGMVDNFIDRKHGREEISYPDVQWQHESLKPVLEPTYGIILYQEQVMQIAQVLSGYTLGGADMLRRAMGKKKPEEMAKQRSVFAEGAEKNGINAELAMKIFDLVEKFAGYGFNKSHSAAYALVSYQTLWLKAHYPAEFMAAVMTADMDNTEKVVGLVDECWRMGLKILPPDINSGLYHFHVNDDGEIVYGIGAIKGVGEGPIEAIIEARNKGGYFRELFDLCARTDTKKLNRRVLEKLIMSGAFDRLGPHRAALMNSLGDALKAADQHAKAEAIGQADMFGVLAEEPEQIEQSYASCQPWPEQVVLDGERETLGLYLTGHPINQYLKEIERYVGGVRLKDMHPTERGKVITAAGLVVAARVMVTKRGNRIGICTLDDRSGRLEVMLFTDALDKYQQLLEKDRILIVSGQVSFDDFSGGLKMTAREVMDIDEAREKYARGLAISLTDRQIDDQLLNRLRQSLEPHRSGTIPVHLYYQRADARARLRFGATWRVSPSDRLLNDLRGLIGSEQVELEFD
Description: as §1

DNA primase = DNA primase (UniProt P0ABS7)
Chain of DNA primase (P0ABS7 whole entry): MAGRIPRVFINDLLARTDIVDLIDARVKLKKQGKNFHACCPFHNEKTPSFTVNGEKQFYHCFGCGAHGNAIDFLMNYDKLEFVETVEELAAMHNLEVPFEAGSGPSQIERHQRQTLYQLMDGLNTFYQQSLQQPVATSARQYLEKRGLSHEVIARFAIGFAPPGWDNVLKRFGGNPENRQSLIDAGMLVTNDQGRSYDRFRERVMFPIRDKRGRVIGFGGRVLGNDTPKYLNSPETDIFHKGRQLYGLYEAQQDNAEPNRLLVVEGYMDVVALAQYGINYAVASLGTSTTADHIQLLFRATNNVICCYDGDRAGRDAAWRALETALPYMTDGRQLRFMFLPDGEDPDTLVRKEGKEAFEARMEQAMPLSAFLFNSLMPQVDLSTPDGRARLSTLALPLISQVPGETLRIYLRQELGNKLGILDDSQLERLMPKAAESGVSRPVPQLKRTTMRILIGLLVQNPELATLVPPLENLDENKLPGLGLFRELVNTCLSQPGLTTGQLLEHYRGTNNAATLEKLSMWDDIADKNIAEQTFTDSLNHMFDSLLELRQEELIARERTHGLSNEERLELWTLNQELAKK
Description: as §1

GlmU = GlmU (UniProt A7ZTU1)
Chain of GlmU (A7ZTU1 whole entry, looked up): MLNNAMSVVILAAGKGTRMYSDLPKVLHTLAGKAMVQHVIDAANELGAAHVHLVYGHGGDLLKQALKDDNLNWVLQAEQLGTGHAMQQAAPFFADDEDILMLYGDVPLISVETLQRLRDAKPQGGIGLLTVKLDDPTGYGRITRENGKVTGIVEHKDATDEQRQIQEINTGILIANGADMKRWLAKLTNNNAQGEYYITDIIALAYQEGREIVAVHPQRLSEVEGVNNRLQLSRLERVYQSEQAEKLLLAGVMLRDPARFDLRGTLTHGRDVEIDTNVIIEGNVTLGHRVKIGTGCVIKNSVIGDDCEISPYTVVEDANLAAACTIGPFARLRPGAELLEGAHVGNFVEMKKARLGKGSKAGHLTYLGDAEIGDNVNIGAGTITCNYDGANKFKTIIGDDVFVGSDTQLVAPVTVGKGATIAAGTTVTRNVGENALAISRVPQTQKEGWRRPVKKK
Description: as §1

Guanlyate kinase = Guanlyate kinase (UniProt Q0TBG1)
Chain of Guanlyate kinase (Q0TBG1 whole entry): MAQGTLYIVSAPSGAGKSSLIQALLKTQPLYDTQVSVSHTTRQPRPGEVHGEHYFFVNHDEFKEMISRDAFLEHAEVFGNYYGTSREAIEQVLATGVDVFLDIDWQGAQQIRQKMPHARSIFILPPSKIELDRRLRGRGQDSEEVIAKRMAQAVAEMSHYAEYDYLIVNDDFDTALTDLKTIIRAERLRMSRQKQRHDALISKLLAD
Description: as §1

MurA = MurA (UniProt Q3YX52)
Chain of MurA (Q3YX52 whole entry): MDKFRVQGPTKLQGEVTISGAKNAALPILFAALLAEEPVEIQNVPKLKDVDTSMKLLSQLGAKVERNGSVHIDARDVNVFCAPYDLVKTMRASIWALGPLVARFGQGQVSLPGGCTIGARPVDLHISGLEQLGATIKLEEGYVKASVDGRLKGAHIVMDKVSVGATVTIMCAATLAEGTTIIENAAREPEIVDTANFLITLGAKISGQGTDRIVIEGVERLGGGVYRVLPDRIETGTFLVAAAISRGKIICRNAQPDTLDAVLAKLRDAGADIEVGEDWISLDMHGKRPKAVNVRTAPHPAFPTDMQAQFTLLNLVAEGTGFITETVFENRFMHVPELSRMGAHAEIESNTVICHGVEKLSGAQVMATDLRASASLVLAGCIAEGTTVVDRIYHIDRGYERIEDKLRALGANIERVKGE
Description: as §1

MurD = biological target: T1, MurD (UniProt P14900)
T1 sequence (whole entry): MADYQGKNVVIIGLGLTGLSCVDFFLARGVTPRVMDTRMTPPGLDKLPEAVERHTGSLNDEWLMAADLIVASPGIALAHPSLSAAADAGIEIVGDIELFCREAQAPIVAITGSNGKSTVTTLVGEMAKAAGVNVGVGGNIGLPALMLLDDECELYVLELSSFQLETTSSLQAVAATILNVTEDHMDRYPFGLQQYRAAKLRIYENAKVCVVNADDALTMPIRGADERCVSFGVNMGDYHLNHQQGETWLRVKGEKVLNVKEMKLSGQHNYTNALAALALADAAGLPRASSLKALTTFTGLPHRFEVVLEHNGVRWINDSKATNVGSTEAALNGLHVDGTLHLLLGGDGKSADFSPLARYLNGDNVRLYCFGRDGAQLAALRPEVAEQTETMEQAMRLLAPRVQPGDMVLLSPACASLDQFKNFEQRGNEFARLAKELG
Description: as §1

MurF = biological target: T2, MurF (UniProt P11880)
T2 sequence (whole entry): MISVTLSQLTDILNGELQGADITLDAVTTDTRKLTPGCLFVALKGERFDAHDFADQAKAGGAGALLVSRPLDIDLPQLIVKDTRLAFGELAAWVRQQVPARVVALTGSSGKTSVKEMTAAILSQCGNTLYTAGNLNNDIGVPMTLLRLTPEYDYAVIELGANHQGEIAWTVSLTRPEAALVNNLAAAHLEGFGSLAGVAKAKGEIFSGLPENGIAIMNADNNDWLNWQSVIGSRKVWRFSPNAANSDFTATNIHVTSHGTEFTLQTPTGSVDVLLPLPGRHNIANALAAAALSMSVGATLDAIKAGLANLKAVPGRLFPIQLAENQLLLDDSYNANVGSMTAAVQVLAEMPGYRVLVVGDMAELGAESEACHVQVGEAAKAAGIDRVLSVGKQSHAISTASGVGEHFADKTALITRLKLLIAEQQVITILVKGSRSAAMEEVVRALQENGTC
Description: as §1

RNA polymerase = system: RNA polymerase
Description: as §1

Structure (SMILES)	relative enzymatic activity (DNA gyrase)	relative enzymatic activity (DNA helicase)	relative enzymatic activity (DNA ligase)	relative enzymatic activity (DNA polymerase)	relative enzymatic activity (DNA primase)	relative enzymatic activity (GlmU)	relative enzymatic activity (Guanlyate kinase)	relative enzymatic activity (MurA)	relative enzymatic activity (MurD)	relative enzymatic activity (MurF)	relative enzymatic activity (RNA polymerase)
CC1CN(c2c(F)c(F)c3c(=O)c(C(=O)O)cn(C4CC4)c3c2F)CC(C)N1 (configuration not stated)	0.063 ± 0.089	0.599 ± 0.21	1.09 ± 0.085	0.509 ± 0.72	0.8561 ± 0.0075	0.97 ± 0.066	0.949 ± 0.073	0.676 ± 0.015	0.597 ± 0.41	1.09 ± 0.014	0.847 ± 0.13
NC[C@H]1OB(O)c2c(OCCCO)cccc21	0.84 ± 0.32	0.308 ± 0.43	0.887 ± 0.13	1.08 ± 0.082	0.8235 ± 0.0023	0.922 ± 0.11	0.991 ± 0.1	0.709 ± 0.16	0.564 ± 0.35	1.17 ± 0.024	0.871 ± 0.073
CCOC(=O)OC(C)OC(=O)C1N2C(=O)C(NC(=O)C(N)c3ccccc3)C2SC1(C)C.Cl (configuration not stated)	0.992 ± 0.22	0.463 ± 0.04	0.901 ± 0.089	1.09 ± 0.16	0.841 ± 0.011	1.04 ± 0.033	0.975 ± 0.026	0.82 ± 0.1	0.598 ± 0.42	0.981 ± 0.23	0.803 ± 0.031
COC1(NC(=O)Cc2cccs2)C(=O)N2C(C(=O)[O-])=C(COC(N)=O)CSC21.[Na+] (configuration not stated)	1.11 ± 0.041	0.48 ± 0.015	0.855 ± 0.14	1.41 ± 0.51	0.663 ± 0.13	0.984 ± 0.011	1.08 ± 0.062	0.0814 ± 0.021	0.574 ± 0.37	1.01 ± 0.21	0.829 ± 0.017
Cc1scc2c1N(C(=O)CN1CCN(C)CC1)c1ccccc1NC2=O.Cl	0.878 ± 0.31	0.526 ± 0.058	1.12 ± 0.35	1.17 ± 0.21	0.65 ± 0.14	1.1 ± 0.12	0.9435 ± 0.0079	0.703 ± 0.12	0.608 ± 0.41	0.931 ± 0.16	0.841 ± 0.091
CC[C@@H]1OC(=O)[C@H](C)[C@@H](O[C@H]2C[C@@](C)(OC)[C@@H](O)[C@H](C)O2)[C@H](C)[C@@H](O[C@@H]2O[C@H](C)C[C@H](N(C)C)[C@H]2O)[C@](C)(O)C[C@@H](C)/C(=N\OCOCCOC)[C@H](C)[C@@H](O)[C@]1(C)O	0.682 ± 0.5	0.568 ± 0.081	0.8031 ± 0.0034	0.48 ± 0.67	0.8559 ± 0.0026	0.895 ± 0.076	0.922 ± 0.026	0.852 ± 0.19	0.583 ± 0.4	1.12 ± 0.015	0.884 ± 0.17
O=c1[nH]c(=O)n([C@H]2C[C@H](O)[C@@H](CO)O2)cc1F	0.574 ± 0.53	0.629 ± 0.23	0.789 ± 0.18	1.15 ± 0.27	0.8368 ± 0.0026	0.979 ± 0.066	0.927 ± 0.06	0.762 ± 0.13	0.584 ± 0.38	0.953 ± 0.23	0.7944 ± 0.0043
CCn1cc(C(=O)O)c(=O)c2cc(F)c(N3CCN(C)CC3)cc21.CS(=O)(=O)O	0.0308 ± 0.043	0.573 ± 0.14	1.16 ± 0.29	1.27 ± 0.33	0.843 ± 0.025	0.944 ± 0.037	0.919 ± 0.11	0.696 ± 0.11	0.589 ± 0.41	1.109 ± 0.0024	0.862 ± 0.089
CC1(C)S[C@@H]2[C@H](NC(=O)[C@H](NC(=O)N3CCNC3=O)c3ccccc3)C(=O)N2[C@H]1C(=O)O	0.794 ± 0.35	0.76 ± 0.44	0.934 ± 0.038	1.06 ± 0.04	0.864 ± 0.024	0.998 ± 0.033	0.935 ± 0.03	0.579 ± 0.11	0.583 ± 0.4	0.954 ± 0.23	0.869 ± 0.089
CCOC(=O)CCC(=O)O[C@H]1[C@H](O[C@@H]2[C@@H](C)[C@H](O[C@H]3C[C@@](C)(OC)[C@@H](O)[C@H](C)O3)[C@@H](C)C(=O)O[C@H](CC)[C@@](C)(O)[C@H](O)[C@@H](C)C(=O)[C@H](C)C[C@@]2(C)O)O[C@H](C)C[C@@H]1N(C)C	0.685 ± 0.3	0.691 ± 0.34	0.982 ± 0.061	1.17 ± 0.28	0.835 ± 0.0032	1.018 ± 0.0098	0.941 ± 0.052	0.816 ± 0.11	0.599 ± 0.4	0.961 ± 0.23	0.831 ± 0.037
Nc1ncn(C2OC(CO)C(O)C2O)c(=O)n1 (configuration not stated)	0.722 ± 0.32	0.653 ± 0.16	1.318 ± 0.003	1.27 ± 0.31	0.709 ± 0.21	1.14 ± 0.13	0.934 ± 0.14	0.786 ± 0.13	0.61 ± 0.4	0.987 ± 0.21	1.01 ± 0.18
CC1COc2c(N3CCN(C)CC3)c(F)cc3c(=O)c(C(=O)O)cn1c23 (configuration not stated)	0.0425 ± 0.06	0.698 ± 0.077	1.39 ± 0.046	1.3 ± 0.35	0.722 ± 0.2	1.1 ± 0.2	0.937 ± 0.12	0.757 ± 0.05	0.584 ± 0.4	0.976 ± 0.2	1.16 ± 0.38
CC(C)(O/N=C(\C(=O)N[C@@H]1C(=O)N2C(C(=O)O)=C(C[N+]3(CCNC(=O)c4ccc(O)c(O)c4Cl)CCCC3)CS[C@H]12)c1csc(N)n1)C(=O)O	0.401 ± 0.11	0.506 ± 0.075	0.933 ± 0.058	1.05 ± 0.32	0.753 ± 0.013	0.92 ± 0.062	0.834 ± 0.094	0.0569 ± 0.016	0.515 ± 0.35	1.01 ± 0.23	0.672 ± 0.082
Cn1cc(-c2[nH]c3cc(NC(=O)[C@H](N)C4CCCCC4)cc4c3c2C=NNC4=O)cn1	0.0124 ± 0.018	0.0463 ± 0.061	0.703 ± 0.085	0.083 ± 0.099	≤ 0	0.899 ± 0.013	0.0166 ± 0.0039	0.348 ± 0.12	0.599 ± 0.43	1.13 ± 0.017	0.191 ± 0.029
COC1C=COC2(C)Oc3c(C)c(O)c4c(O)c(c5c(nc6cc(C)ccn65)c4c3C2=O)NC(=O)C(C)=CC=CC(C)C(O)C(C)C(O)C(C)C(OC(C)=O)C1C (configuration not stated)	0.733 ± 0.23	0.703 ± 0.32	1.12 ± 0.24	1.11 ± 0.24	0.8 ± 0.047	0.746 ± 0.032	0.583 ± 0.0086	0.423 ± 0.046	0.417 ± 0.28	0.788 ± 0.15	0.106 ± 0.0026
CON=C(C(=O)NC1C(=O)N2C(C(=O)[O-])=C(COC(N)=O)CSC12)c1ccco1.[Na+] (configuration not stated)	1.06 ± 0.11	0.47 ± 0.024	1.36 ± 0.18	1.12 ± 0.2	0.69 ± 0.18	1.12 ± 0.054	0.9 ± 0.019	0.117 ± 0.034	0.72 ± 0.49	1.02 ± 0.23	0.866 ± 0.088
CC[C@H]1OC(=O)C[C@@H](O)[C@H](C)[C@@H](O[C@@H]2O[C@H](C)C[C@H](N(C)C)[C@H]2O)[C@@H](CC=O)C[C@@H](C)C(=O)/C=C/[C@]2(C)O[C@H]2[C@@H]1C	0.781 ± 0.33	0.296 ± 0.13	0.912 ± 0.064	1.17 ± 0.26	0.854 ± 0.017	1.0039 ± 0.00034	0.968 ± 0.11	0.673 ± 0.17	0.55 ± 0.38	1.06 ± 0.2	0.864 ± 0.08
